Experimental data reported in PubChem BioAssay (Tox21).
Records with an inconclusive call do not appear. Activity calls are given as the source filed them. Unless noted, the call rests on the fitted dose curve.

Tests used:
[1] = qHTS assay to identify small molecule agonists of the vitamin D receptor (VDR) signaling pathway - cell viability counter screen (AID 743224; active means well fitted curve in the direction sought with a large enough effect in the repeat runs; an effect the other way counts as inactive or inconclusive; further: series mostly up to about 63 µM; on the % scale 0 is the no-effect control and ±100 the full control effect; nearly all actives have a fitted effect of over 50% in size)
In short: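 Counter screen for cytotoxicity: VDR-bla cells at 2,000 cells/well, 16 h compound exposure, then CellTiter-Glo luminescence after the beta-lactamase measurement.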

[2] = qHTS assay to identify small molecule antagonists of the vitamin D receptor (VDR) signaling pathway - cell viability counter screen (AID 743225; active means well fitted curve in the direction sought with a large enough effect in the repeat runs; an effect the other way counts as inactive or inconclusive; further: on the % scale 0 is the no-effect control and ±100 the full control effect; nearly all actives have a fitted effect of over 50% in size)
In short: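 Read-out: CellTiter-Glo luminescence measured 30 min after reagent addition at room temperature. Cells were VDR-bla HEK 293T exposed 16 h at 37C, 5% CO2, to compound with 3 nM final calcitriol agonist.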

[3] = qHTS assay to identify small molecule agonists of the NFkB signaling pathway (AID 1159509; active means well fitted curve in the direction sought with a large enough effect in the signal ratio in the repeat runs, not every such curve was filed as active; the % refers to the signal ratio; further: series mostly up to about 61 µM; on the % scale 0 is the no-effect control and ±100 the full control effect)
In short: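 Beta-lactamase reporter assay run in quantitative high-throughput format on an NF-kB-responsive ME-180 line, with 5 hr compound treatment and a FRET-based blue/green fluorescence readout.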

[4] = qHTS assay to identify small molecule agonists of the NFkB signaling pathway - cell viability counter screen (AID 1159515); further: series mostly up to about 61 µM; on the % scale 0 is the no-effect control and ±100 the full control effect; nearly all actives have a fitted effect of over 55% in size
In short: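 Counter screen run alongside the NFkB-bla agonist assay: ME-180 reporter cells exposed to compounds for 5 hr, then lysed with CellTiter-Glo in the same wells. Luminescence, read after 30 min, reflects viable cells.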

[5] = qHTS assay to identify small molecule agonists of the endoplasmic reticulum stress response signaling pathway (AID 1159516; active means well fitted activation curve with a large enough effect in the signal ratio in the repeat runs, not every such curve was filed as active; the % refers to the signal ratio; further: on the % scale 0 is the no-effect control and ±100 the full control effect)
In short: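 For this screen, HeLa cells stably carrying beta-lactamase under the ER stress response element received test compounds, positive controls or DMSO for 5 hr at 37 C; B/G FRET substrate was then added and dual-wavelength emission recorded.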

[6] = qHTS assay to identify small molecule agonists of the endoplasmic reticulum stress response signaling pathway - cell viability counter screen (AID 1159517); further: series mostly up to about 61 µM; on the % scale 0 is the no-effect control and ±100 the full control effect; nearly all actives have a fitted effect of over 50% in size
In short: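 Steps: seed 1,500 ESRE-bla HeLa cells per well; incubate overnight at 37 C, 5% CO2; add compounds in DMSO for 5 hr; run FRET substrate 2 hr RT; add CellTiter-Glo, wait 30 min, read luminescence.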

[7] = qHTS assay to identify small molecule antagonists of the retinoid-related orphan receptor gamma (ROR-gamma) signaling pathway - cell viability counter screen (AID 1159520; active means well fitted curve in the direction sought with a large enough effect in the repeat runs; an effect the other way counts as inactive or inconclusive; further: on the % scale 0 is the no-effect control and ±100 the full control effect; nearly all actives have a fitted effect of over 50% in size)
In short: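 Tet-on ROR gamma CHO cells were given compounds for 2 hr, then doxycycline hyclate at 1 uM final, and incubated 16 hr at 37 C. Viability was measured as ATP content by CellTiter-Glo luminescence.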

[8] = qHTS assay to identify small molecule agonists of the AP-1 signaling pathway - cell viability counter screen (AID 1159525); further: nearly all actives have a fitted effect of over 55% in size
In short: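 Same-well cytotoxicity counter screen of the Tox21 10K library in ME-180 cells. The readout is ATP-dependent luminescence after 5 h compound treatment. Data are normalised to DMSO and tetra n-octyl ammonium bromide controls.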

[9] = qHTS assay to identify small molecule agonists of the AP-1 signaling pathway (AID 1159526); further: on the % scale 0 is the no-effect control and ±100 the full control effect
[10] = target: Nuclear receptor ROR-gamma (Homo sapiens) (UniProt P51449); assay: qHTS assay to identify small molecule antagonists of the retinoid-related orphan receptor gamma (ROR-gamma) signaling pathway (AID 1159521; active means well fitted curve in the direction sought with a large enough effect in the repeat runs; an effect the other way counts as inactive or inconclusive; further: nearly all actives have a fitted effect of over 50% in size; further: potency means the concentration at half of the fitted maximal effect;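 on activity change, negative = inhibition: CHO cells with doxycycline inducible ROR-gamma driving an RORE luciferase reporter; top concentration of the series differs between compounds; on the % scale 0 is the no-effect control and ±100 the full control effect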)
In short: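 CHO Tet-on RORγ, RORE-luc reporter. Cpd 2 h pre-incubation, then dox hyclate 1 uM final, 16 h, 37 C/5% CO2. ONE-Glo luminescence; decrease = antagonist.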

CCN1CCN(c2cc3c(cc2F)c(=O)c(C(=O)O)cn3C2CC2)CC1
inactive: outcome [1] | outcome [2] | outcome [3] | outcome [4] | outcome [5] | outcome [6] | Potency [7] | outcome [8] | Potency [9]

CC12CCC(CC1=O)C2(C)C (stereo unspecified)
inactive: outcome [1] | outcome [2] | outcome [3] | outcome [4] | outcome [5] | outcome [6] | Potency [10] | outcome [8] | Potency [9]

O=C(CCOCCOCCOCCOCCC(=O)Nc1c(I)cc(I)c(C(=O)O)c1I)Nc1c(I)cc(I)c(C(=O)O)c1I
inactive: outcome [1] | outcome [2] | outcome [3] | outcome [4] | outcome [5] | outcome [6] | Potency [7] | outcome [8] | Potency [9]

CCN(CC)S(=O)(=O)c1ccc(C(=O)O)cc1
inactive: outcome [1] | outcome [2] | outcome [3] | outcome [4] | outcome [5] | outcome [6] | Potency [10] | outcome [8] | Potency [9]

C=C(C)C(=O)NCCC[N+](C)(C)C
inactive: outcome [1] | outcome [3] | outcome [4] | outcome [5] | outcome [6] | Potency [10] | outcome [8] | Potency [9]

COC(=O)CCCCCCCCC(=O)OC
inactive: outcome [1] | outcome [3] | outcome [4] | outcome [5] | Potency [10] | outcome [8] | Potency [9]

CCCC(=O)O[C@]1(C(=O)CCl)[C@@H](C)C[C@H]2[C@@H]3CCC4=CC(=O)C=C[C@]4(C)[C@@]3(F)C(=O)C[C@@]21C
active: Potency [10] 10.6 µM
inactive: outcome [1] | outcome [4] | outcome [5] | outcome [6] | Potency [7] | outcome [8] | Potency [9]

CCCOc1ccccc1-c1nc2n[nH]nc2c(=O)[nH]1
inactive: outcome [1] | outcome [2] | outcome [3] | outcome [4] | outcome [5] | Potency [7] | Potency [10] | outcome [8] | Potency [9]

COc1ccc(N=[N+]([O-])c2ccc(OC)cc2)cc1
inactive: outcome [1] | outcome [2] | outcome [3] | outcome [4] | outcome [5] | Potency [7] | Potency [10] | outcome [8] | Potency [9]

C=CCn1c(=O)n([C@@H]2O[C@H](CO)[C@@H](O)[C@H]2O)c2nc(N)[nH]c(=O)c21
inactive: outcome [1] | outcome [2] | outcome [3] | outcome [4] | outcome [5] | Potency [7] | Potency [10] | outcome [8] | Potency [9]

COCc1ccc(COC)cc1
inactive: outcome [1] | outcome [2] | outcome [3] | outcome [4] | outcome [5] | Potency [10] | outcome [8] | Potency [9]

CCCCCCOC(=O)CC(CC(=O)OCCCCCC)(OC(=O)CCC)C(=O)OCCCCCC
inactive: outcome [4] | outcome [5] | outcome [6] | Potency [7] | Potency [10] | outcome [8] | Potency [9]

CN(C)CCOC(c1ccc(Cl)cc1)c1ccccn1 (stereo unspecified)
inactive: outcome [1] | outcome [2] | outcome [3] | outcome [4] | outcome [5] | Potency [7] | outcome [8] | Potency [9]

C1COCCO1
inactive: outcome [1] | outcome [2] | outcome [3] | outcome [4] | outcome [5] | Potency [7] | Potency [10] | outcome [8] | Potency [9]

COC[C@H](c1ccc(C(F)(F)F)cc1)N1CCN(C2(C)CCN(C(=O)c3c(C)ncnc3C)CC2)C[C@H]1C
inactive: outcome [1] | outcome [3] | outcome [4] | outcome [5] | Potency [7] | Potency [10] | outcome [8] | Potency [9]

CN1[C@@H]2CC[C@H]1CC(NC(=O)n1c(=O)[nH]c3ccccc31)C2 (stereo partly specified)
inactive: outcome [1] | outcome [3] | outcome [4] | outcome [5] | Potency [7] | Potency [10] | outcome [8] | Potency [9]

CCn1cc(C(=O)O)c(=O)c2cc(F)c(N3CCN(C)CC3)cc21
inactive: outcome [4] | outcome [5] | outcome [6] | activity, negative = cytotoxicity [7] 0.209% [at 19 µM] | activity change, negative = inhibition [10] -0.847% [at 19 µM] | viability change, negative = cytotoxic [8] 2.53% [at 15.8 µM] | activation [9] 0.51% [at 15.8 µM]

CC(C)CCOC(=O)CC(C)C
inactive: outcome [1] | outcome [2] | outcome [3] | outcome [4] | outcome [5] | Potency [7] | Potency [10] | outcome [8] | Potency [9]

Cc1c(F)cc2c(=O)c(C(=O)O)cn3c2c1CCC3C (stereo unspecified)
inactive: outcome [1] | outcome [2] | outcome [3] | outcome [4] | outcome [5] | Potency [7] | Potency [10] | outcome [8] | Potency [9]

CC1CCN(CCCC(=O)c2ccc(F)cc2)CC1
inactive: outcome [3] | outcome [4] | outcome [5] | Potency [7] | Potency [10] | outcome [8] | Potency [9]

C=CCOCC(O)CS(=O)(=O)O (stereo unspecified)
inactive: outcome [1] | outcome [4] | outcome [5] | outcome [6] | Potency [7] | Potency [10] | outcome [8] | Potency [9]

CCC(C)OC(=O)N1CCCCC1CCO (stereo unspecified)
inactive: outcome [1] | outcome [2] | outcome [3] | outcome [4] | outcome [5] | outcome [8] | Potency [9]

COc1ccc2cc(C=O)ccc2c1
inactive: outcome [1] | outcome [3] | outcome [4] | outcome [5] | Potency [7] | Potency [10] | outcome [8] | Potency [9]

Cc1c(C)n(CCN(C)C)c2ccc(C(=O)OCCN(C)C)cc12
inactive: outcome [1] | outcome [2] | outcome [3] | outcome [4] | outcome [5] | Potency [7] | Potency [9]

C=C(C)C(=O)OCCCCCCCCCCCCCCCCCC
inactive: outcome [1] | outcome [2] | outcome [3] | outcome [4] | outcome [5] | activity, negative = cytotoxicity [7] -0.822% [at 19 µM] | activity change, negative = inhibition [10] 0.457% [at 19 µM] | viability change, negative = cytotoxic [8] 1.55% [at 15.8 µM] | activation [9] 0.371% [at 15.8 µM]

CC(C)(O)c1ccccc1
inactive: outcome [1] | outcome [4] | outcome [5] | outcome [6] | Potency [7] | Potency [10] | outcome [8] | Potency [9]

O=c1[nH]c2ccccc2c(=O)n1CCCl
inactive: outcome [1] | outcome [3] | outcome [4] | outcome [5] | Potency [7] | Potency [10] | outcome [8] | Potency [9]
